The sample as a whole holds a higher share of hits than the screen did.
Pf Dd2 growth = Plasmodium falciparum Dd2 growth inhibition; P. falciparum Dd2 growth, SYBR Green, 72 h; Potency, µM (series often up to 28.9 µM), for inactives: at the highest dose activity, negative = inhibition, hits mostly inhibitors; actives 4.3% (n = 120,000); AID 1347417; active = well fitted inhibition curve with a large enough effect;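 also: plate controls were DMSO vehicle for no effect and reference drug for full effect; nearly all actives have a fitted effect of over 65% in size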
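Infected erythrocytes (Dd2, 0.3% parasitemia, 2.5% hematocrit final) are added to compound in RPMI-1640/Albumax II medium, grown 72 h at 37C in low oxygen, then lysed with saponin/Triton-X containing SYBR Green and read by fluorescence.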
The depositor's hits bear a star; i = inactive; [ ] = remark or other dose. Potency is read from the fitted curve at half-maximal effect.

SMILES	Pf Dd2 growth
O=C(NCc1ccc(Cl)cc1)C1CCCN(C2CCN(C(=O)C3CC3)CC2)C1 (configuration not stated)	i
COc1ccc(Nc2nc3ccc(Cl)cc3nc2-n2nc(C)cc2C)cc1	44%
COc1ccc(NC(=O)c2cn(CC(C)C)c(=O)c3cc(OC)c(OC)cc23)cc1Cl	11µM*
COCCNC(=O)[C@@H]1C[C@H](Oc2ccccc2)CN1C(=O)CCc1ccccc1	0%
COc1ccc(CN2CCOC[C@H](OC)C2)cn1	5%[44.1 µM]
COc1ccc(-n2nc(C3CCN(Cc4ccc(C#N)cc4)CC3)[nH]c2=O)cc1	i
CCn1nccc1C(=O)N1CCCCCNC(=O)[C@@H]2CCC[C@@H]21	2%
COC[C@H]1CCCN1C(=O)CC[C@H]1CNC(=O)[C@@H]2[C@@H](CCN2C)N1C	26%[44.1 µM]
CCc1cc(=O)n(CC(=O)Nc2cc(OC)c(OC)c(OC)c2)c(N2CCOCC2)n1	-4%
COc1cccc(Nc2nc(-c3ccccc3)c3cc(C)ccc3n2)c1	10µM*
N#Cc1cccc(C(=O)N2CCC3(CC2)NC(=O)N(Cc2ccccc2Cl)C3=O)c1	i
Cc1ccc(C(C)C)c(OCC(=O)Nc2cc(-c3nc4ccccc4[nH]3)ccc2C)c1	6.3µM*
COC(=O)[C@@H]1C[C@@H](NC(=O)C2CCN(C(=O)CC(C)C)CC2)CN1C	-2%
Cc1ccc(F)cc1S(=O)(=O)NC1CCN(c2ccc(=O)n(CC3CC3)n2)CC1	-15%
O=[S+]1([O-])NC2(CCCN(Cc3cncs3)C2)CNc2ccccc21 (configuration not stated)	39%
Cc1noc(-c2ccc(OC(F)(F)F)cc2)c1C(=O)NCCCc1ccccc1	i
CCOCCOC1CCN(C(=O)c2cc3ccccc3[nH]2)CC1	-6%
CCOc1cc(=O)n2c(c1C(=O)Nc1cc(OC)ccc1OC)CCCC2	12%
CCO[C@H]1CN(Cc2cnc(SCc3ccccc3)nc2)C[C@@H]1O	-18%
CCOc1ccc(CN2C(=O)c3ccccc3Sc3ccc(C(=O)O)cc32)cc1	93%
CC1(C)[C@H]2CC[C@@H](CNC(=O)c3ccc(C(F)(F)F)cc3)[C@@H]1C2	10µM*
COCC(=O)N[C@@H]1CNCC[C@@H]1c1nc(C)no1	i[5.79 µM]
CC(=O)N1CC2(Cc3ccccc31)CN(C(=O)c1ccc(Cl)cc1)C2	-19%
COCCCNC(=O)[C@@H]1Cc2cn(Cc3cc(C)on3)c3cccc(c23)[C@H](CC(C)C)N1	i
FC(F)(F)Oc1ccc2c(c1)NC(c1ccncc1)=NC(c1cccs1)=N2	-26%
SMILES	Pf Dd2 growth
CCCCCSc1nnc2c(n1)[nH]c1c(C)cccc12	4µM*
CC(=O)N1CCN(C2CCOC3(CCN(S(=O)(=O)c4c(C)noc4C)CC3)C2)CC1 (configuration not stated)	-6%
CC(=O)NC1(C)CCN(Cc2ccc(-c3ccc4ccccc4c3)cc2)C1 (configuration not stated)	10µM*
CCOC(=O)C1CCCN(C(=O)c2coc(COc3cccc(F)c3F)n2)C1 (configuration not stated)	-11%
OCC1CN(Cc2cc(F)cc(Br)c2)CC12CCNCC2 (configuration not stated)	-6%
CS(=O)(=O)N1C[C@@H](COc2cccnc2)[C@H](c2ccccn2)C1	3%
CNC(=O)N1CCCCCCn2c(nnc2-c2ccc(F)cc2)CC1	-12%
Cc1ccc(-c2nc(-c3cccs3)c(-c3cccs3)[nH]2)cc1	-19%
CC(C)C[C@@H]1N[C@H](C(=O)NC2CCCC2)Cc2cn(Cc3nccn3C)c3cccc1c23	-5%[44.1 µM]
NC(=O)CCNC(=O)C1=C[C@@H](NC(=O)NC2CCCCC2)[C@@H](O)[C@H](O)C1	14%[44.1 µM]
CC1=NS(=O)(=O)N(Cc2ccc(F)cc2F)C=C1C(=O)O	14%
CC(C)c1noc(-c2cn(C3CCCN(C(=O)c4cccc(F)c4)C3)nn2)n1 (configuration not stated)	-9%
Cn1cccc1CN1CCC(C2CCN(S(C)(=O)=O)CC2)C1 (configuration not stated)	i
O=C1Nc2ccc(-c3ccc4c(c3)OCO4)cc2C(=O)N2CCN(C(=O)C3CCCC3)C[C@@H]12	i
O=C(Nc1ccccc1)Nc1ccc(=O)n2c1[C@@H]1C[C@@H](CN(C(=O)Nc3ccc(F)cc3)C1)C2	4%
COc1cccc(N2C(=O)NC(=NC3CCCC3)C23CCN(C(=O)c2ccccc2)C3)c1 (configuration not stated)	-21%
COc1ccccc1-c1cnc(Nc2ccc(CN3CCN(C)CC3)cc2)c2c1CCO2	7.1µM*
Cc1ccc(Cl)cc1NC(=O)C1CCN(c2nnc(C)c3c(C)n(-c4ccccc4)nc23)CC1	i
CCc1ccc(CNC(=O)c2ccc3c(c2)nc2n3CCC(C)C2)cc1 (configuration not stated)	13%
N#Cc1ccc(C(=O)Nc2ccc3c(c2)N(C2CCCC2)C(=O)c2ccccc2S3)cc1	11µM*
COc1ccc(NC(=O)C2=C(C)Nc3nc(SCc4ccc(Cl)cc4)nn3C2c2cccc(OC)c2OC)cc1 (configuration not stated)	i
CCOc1ccccc1NC(=O)N1CC[C@@H](c2ccc3c(c2)OCO3)[C@H](O)C1	-6%
COc1ccc(Cl)cc1NC(=O)c1c(OC)cc(=O)n2c1CCCC2	50%
CCCN1CCN(CCCNC(=O)c2cc3c(s2)-c2c(C)cccc2OC3)CC1	i
CCc1ccc(-c2cn3c(n2)sc2cc(C(=O)NC4CCCCC4)ccc23)cc1	i
SMILES	Pf Dd2 growth
CC(=O)N1Cc2ccccc2CC2(CCN(Cc3ccncc3)C2)C1 (configuration not stated)	-8%
Cc1cc(C)c(NC(=O)CSC2=Nc3ccccc3C3=NC(CC(=O)NCc4cccs4)C(=O)N23)c(C)c1 (configuration not stated)	13µM*
O=C(NCC1CCOCC1)c1ccsc1	67%
COc1ccccc1C(=O)Nc1nc2n(n1)C(c1ccc(F)cc1)C=C(c1ccc(Cl)cc1)N2 (configuration not stated)	4.5µM*
O=C(c1ccc2c(c1)OCO2)N1CCC2(CC1)NC(=O)N(Cc1ccc(F)cc1)C2=O	-7%
COCCOc1cc(C)c2c(c1C)C[C@H]([C@H](C)C(=O)Nc1ccccn1)CC2	13µM*
CN1CCCC2(Cc3ccccc3CN(C(=O)c3ccccc3)C2)C1 (configuration not stated)	-15%
Fc1ccc(-c2noc(-c3nc(-c4ccncc4)no3)n2)cc1F	i
Cn1cc(CN2C[C@H](C(=O)Nc3ccc(F)cc3)C[C@@H]2c2cccc(C(F)(F)F)c2)cn1	i
Cc1nc(N2CCC(NC(=O)Cc3ccc(Cl)cc3)CC2)cc(C(F)(F)F)n1	i
CC(=O)c1ccc(N2CCN(C(=O)c3ccc(Cn4c(=O)[nH]c5ccccc5c4=O)cc3)CC2)cc1	7.9µM*
CCOc1ccc(N2CC(c3nc4ccccc4n3CCCCOc3ccc(OC)cc3)CC2=O)cc1 (configuration not stated)	13µM*
O=C(c1ccco1)N1CCN(C(=O)c2cnn(-c3cccc(F)c3)c2C2CCNCC2)CC1	2%
c1nc(N2CCOCC2)c2c3c(sc2n1)CN(CC1CCCCC1)CC3	2.8µM*
